# Assay results as given in publication PMC7862700, “An all-to-all approach to the identification of sequence-specific readers for epigenetic DNA modifications on cytosine”.
# Experiments:
# Test in all cases: DAPPL (digital affinity profiling via proximity ligation, sequencing); 10 mM Tris-HCl pH 7.5, 50 mM NaCl, 1 mM DTT, 4% glycerol, room temperature, 30 min; GST-TFs on glutathione beads, 16-mer random dsDNA library, 0.1% formaldehyde crosslink after washing; high values mean tight binding
# [1] = biological target: T1, FLI1 (Homo sapiens, UniProt Q01543 1-452); conditions: protein: recombinant; tags: N-terminal GST; dsDNA, one strand shown
# T1 sequence: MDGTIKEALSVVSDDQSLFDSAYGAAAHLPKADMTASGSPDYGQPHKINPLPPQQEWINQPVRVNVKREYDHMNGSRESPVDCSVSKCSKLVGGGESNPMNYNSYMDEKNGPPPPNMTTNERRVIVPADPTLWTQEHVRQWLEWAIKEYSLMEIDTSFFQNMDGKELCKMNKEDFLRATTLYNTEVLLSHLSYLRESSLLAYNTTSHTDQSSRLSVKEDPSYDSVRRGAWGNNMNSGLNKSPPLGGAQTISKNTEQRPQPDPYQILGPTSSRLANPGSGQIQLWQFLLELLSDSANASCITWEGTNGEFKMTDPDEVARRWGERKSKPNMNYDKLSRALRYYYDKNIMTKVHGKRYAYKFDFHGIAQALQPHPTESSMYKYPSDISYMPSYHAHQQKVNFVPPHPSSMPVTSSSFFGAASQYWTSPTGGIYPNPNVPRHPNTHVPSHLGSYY
# In short: (§1)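 Human transcription factors carrying a GST fusion were produced in yeast, bound to glutathione beads, tagged with DNA barcodes and pooled together with a tag-only sample. Each pool was held with 200 nmole of a random double-stranded 16-mer DNA library in Tris/NaCl/DTT/glycerol buffer for 30 min at room temperature, then washed, crosslinked in 0.1% formaldehyde, proximity-ligated with BsaI/T4 ligase (1 h, 37 °C), PCR-amplified and sequenced on an Illumina NextSeq500. Binding signal is the read frequency of each hexamer for a given factor divided by its frequency in the tag-only sample.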
# [2] = biological target: T2, ELK1 (Homo sapiens, UniProt P19419 1-428); conditions: protein: recombinant; tags: N-terminal GST; dsDNA, one strand shown
# T2 sequence: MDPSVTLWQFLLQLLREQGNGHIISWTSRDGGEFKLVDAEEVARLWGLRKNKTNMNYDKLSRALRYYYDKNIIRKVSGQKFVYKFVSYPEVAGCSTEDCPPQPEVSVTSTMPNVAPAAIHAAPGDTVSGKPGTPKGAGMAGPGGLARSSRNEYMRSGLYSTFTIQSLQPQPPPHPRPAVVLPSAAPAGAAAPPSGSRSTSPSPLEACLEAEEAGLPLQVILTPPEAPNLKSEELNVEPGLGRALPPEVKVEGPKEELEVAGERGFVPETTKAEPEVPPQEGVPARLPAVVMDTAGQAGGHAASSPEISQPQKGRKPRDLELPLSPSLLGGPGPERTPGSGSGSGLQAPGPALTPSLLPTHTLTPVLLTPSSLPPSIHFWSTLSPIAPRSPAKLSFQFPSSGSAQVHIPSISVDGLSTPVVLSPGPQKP
# In short: as §1
# [3] = biological target: T3, GABPA (Homo sapiens, UniProt Q06546 1-454); conditions: protein: recombinant; tags: N-terminal GST; dsDNA, one strand shown
# T3 sequence: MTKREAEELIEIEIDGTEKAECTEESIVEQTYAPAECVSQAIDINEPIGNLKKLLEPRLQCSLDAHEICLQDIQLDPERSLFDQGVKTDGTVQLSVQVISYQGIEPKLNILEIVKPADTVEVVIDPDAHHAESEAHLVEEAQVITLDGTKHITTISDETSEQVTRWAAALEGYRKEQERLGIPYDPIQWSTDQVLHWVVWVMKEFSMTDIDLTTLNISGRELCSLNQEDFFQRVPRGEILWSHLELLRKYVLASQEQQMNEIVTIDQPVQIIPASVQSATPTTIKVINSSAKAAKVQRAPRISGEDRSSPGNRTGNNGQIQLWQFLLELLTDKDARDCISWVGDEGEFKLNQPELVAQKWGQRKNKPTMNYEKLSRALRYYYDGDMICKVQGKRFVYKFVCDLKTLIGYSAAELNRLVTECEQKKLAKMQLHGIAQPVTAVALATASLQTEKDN
# In short: as §1
# [4] = biological target: T4, ERG (Homo sapiens, UniProt P11308 1-479); conditions: protein: recombinant; tags: N-terminal GST; dsDNA, one strand shown
# T4 sequence: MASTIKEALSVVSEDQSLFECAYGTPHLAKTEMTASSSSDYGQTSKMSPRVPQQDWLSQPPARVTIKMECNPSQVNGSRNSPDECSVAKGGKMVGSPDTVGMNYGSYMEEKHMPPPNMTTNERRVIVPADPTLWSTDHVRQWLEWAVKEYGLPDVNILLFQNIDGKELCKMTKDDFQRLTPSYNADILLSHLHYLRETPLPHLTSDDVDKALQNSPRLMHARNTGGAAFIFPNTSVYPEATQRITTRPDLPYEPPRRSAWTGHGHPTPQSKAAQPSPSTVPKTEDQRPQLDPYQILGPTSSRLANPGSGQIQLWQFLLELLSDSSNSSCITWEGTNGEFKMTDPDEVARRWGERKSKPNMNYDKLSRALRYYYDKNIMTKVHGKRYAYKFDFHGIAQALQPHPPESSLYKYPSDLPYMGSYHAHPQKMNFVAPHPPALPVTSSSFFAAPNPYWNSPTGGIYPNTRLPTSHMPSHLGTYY
# In short: as §1
# [5] = biological target: ELF1 (Homo sapiens, UniProt P32519 1-619); conditions: protein: recombinant; tags: N-terminal GST; dsDNA, one strand shown
# ELF1, sequence (P32519 whole entry): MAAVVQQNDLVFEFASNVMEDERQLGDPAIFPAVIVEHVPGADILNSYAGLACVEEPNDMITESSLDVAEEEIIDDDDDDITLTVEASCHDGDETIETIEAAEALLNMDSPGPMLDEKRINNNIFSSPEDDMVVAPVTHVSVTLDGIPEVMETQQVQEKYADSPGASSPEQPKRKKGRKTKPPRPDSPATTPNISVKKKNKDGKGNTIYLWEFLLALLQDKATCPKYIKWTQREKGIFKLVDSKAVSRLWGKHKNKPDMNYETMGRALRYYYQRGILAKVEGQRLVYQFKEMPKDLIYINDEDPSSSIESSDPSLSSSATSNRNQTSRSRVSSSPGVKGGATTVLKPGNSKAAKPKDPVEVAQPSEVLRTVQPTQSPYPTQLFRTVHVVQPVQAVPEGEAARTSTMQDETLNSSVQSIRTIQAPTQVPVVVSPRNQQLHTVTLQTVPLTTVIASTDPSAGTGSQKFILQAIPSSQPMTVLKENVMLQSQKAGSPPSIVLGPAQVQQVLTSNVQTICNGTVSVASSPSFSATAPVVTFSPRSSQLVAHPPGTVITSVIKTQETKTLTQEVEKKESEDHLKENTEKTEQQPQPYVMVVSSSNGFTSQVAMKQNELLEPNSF
# In short: as §1
# [6] = biological target: T5, EHF (Homo sapiens, UniProt Q9NZC4 1-300); conditions: protein: recombinant; tags: N-terminal GST; dsDNA, one strand shown
# T5 sequence: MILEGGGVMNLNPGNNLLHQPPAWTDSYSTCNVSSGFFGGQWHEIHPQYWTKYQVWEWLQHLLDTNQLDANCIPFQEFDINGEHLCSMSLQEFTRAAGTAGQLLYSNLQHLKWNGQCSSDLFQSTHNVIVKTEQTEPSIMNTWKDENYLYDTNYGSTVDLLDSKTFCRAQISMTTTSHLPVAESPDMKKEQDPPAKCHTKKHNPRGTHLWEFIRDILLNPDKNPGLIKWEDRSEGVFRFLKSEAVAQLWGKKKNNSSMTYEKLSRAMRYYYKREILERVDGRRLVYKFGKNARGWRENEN
# In short: as §1
# [7] = biological target: SPI1 (Homo sapiens, UniProt P17947 1-270); conditions: protein: recombinant; tags: N-terminal GST; dsDNA, one strand shown
# In short: as §1
# [8] = biological target: SPIB (Homo sapiens, UniProt Q01892 1-262); conditions: protein: recombinant; tags: N-terminal GST; dsDNA, one strand shown
# SPIB, sequence (Q01892 whole entry): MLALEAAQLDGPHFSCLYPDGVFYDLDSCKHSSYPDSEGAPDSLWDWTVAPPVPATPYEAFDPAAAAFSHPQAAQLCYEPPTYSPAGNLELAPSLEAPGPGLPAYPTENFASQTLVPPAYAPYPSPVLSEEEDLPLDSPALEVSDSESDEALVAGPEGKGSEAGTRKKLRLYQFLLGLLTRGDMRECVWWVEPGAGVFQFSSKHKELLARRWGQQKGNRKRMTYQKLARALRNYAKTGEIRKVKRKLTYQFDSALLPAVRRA
# In short: as §1
# [9] = biological target: T6, ELK3 (Homo sapiens, UniProt P41970 1-407); conditions: protein: recombinant; tags: N-terminal GST; dsDNA, one strand shown
# T6 sequence: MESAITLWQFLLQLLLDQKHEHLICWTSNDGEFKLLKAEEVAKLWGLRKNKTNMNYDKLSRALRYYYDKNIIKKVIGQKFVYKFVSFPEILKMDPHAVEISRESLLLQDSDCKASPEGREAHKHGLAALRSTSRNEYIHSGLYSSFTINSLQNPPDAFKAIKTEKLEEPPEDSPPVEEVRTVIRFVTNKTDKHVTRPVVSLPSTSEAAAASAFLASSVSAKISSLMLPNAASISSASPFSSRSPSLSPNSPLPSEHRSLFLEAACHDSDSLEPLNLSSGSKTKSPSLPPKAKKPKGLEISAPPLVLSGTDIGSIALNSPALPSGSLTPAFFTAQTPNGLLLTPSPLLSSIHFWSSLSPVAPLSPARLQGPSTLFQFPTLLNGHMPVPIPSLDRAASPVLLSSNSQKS
# In short: as §1
# [10] = biological target: T7, FEV (Homo sapiens, UniProt Q99581 1-238); conditions: protein: recombinant; tags: N-terminal GST; dsDNA, one strand shown
# T7 sequence: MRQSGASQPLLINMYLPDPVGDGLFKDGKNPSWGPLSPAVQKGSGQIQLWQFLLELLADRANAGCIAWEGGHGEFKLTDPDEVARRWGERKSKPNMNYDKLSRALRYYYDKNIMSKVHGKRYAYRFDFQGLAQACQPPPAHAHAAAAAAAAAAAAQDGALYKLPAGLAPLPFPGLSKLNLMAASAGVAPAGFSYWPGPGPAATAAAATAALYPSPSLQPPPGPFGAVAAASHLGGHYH
# In short: as §1
# [11] = biological target: ETV5 (Homo sapiens, UniProt P41161 1-510); conditions: protein: recombinant; tags: N-terminal GST; dsDNA, one strand shown
# ETV5, sequence (P41161 whole entry): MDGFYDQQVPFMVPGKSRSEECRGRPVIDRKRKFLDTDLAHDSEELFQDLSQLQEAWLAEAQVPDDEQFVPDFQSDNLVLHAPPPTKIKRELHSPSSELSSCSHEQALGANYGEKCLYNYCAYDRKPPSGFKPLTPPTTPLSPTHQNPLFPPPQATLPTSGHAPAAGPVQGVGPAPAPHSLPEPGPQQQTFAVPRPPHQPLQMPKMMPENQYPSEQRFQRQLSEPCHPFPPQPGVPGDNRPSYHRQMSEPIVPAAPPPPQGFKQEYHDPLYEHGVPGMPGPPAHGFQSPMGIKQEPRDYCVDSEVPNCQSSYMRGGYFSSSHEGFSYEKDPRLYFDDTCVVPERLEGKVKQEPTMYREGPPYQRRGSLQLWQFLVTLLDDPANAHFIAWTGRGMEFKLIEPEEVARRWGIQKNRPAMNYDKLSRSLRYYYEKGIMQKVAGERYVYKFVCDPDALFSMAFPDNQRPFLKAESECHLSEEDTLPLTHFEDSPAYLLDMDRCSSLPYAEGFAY
# In short: as §1
# [12] = biological target: HSF1 (Homo sapiens, UniProt Q00613 1-529); conditions: protein: recombinant; tags: N-terminal GST; chain copies: 3; dsDNA, one strand shown
# HSF1, sequence (Q00613 whole entry): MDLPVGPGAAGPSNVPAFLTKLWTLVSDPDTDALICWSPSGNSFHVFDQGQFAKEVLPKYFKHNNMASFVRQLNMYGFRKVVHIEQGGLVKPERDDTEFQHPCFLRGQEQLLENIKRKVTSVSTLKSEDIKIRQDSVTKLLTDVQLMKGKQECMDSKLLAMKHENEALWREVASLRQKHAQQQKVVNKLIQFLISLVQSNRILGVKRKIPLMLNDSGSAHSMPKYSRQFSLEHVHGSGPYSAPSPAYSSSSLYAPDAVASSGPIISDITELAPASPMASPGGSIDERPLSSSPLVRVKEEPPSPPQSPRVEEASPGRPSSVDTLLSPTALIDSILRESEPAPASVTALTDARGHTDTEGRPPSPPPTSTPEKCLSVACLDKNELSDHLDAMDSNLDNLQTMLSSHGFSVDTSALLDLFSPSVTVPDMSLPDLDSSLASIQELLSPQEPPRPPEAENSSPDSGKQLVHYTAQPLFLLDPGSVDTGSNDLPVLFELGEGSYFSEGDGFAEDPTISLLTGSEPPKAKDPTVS
# In short: as §1
# [13] = biological target: T8, SPIC (Homo sapiens, UniProt Q8N5J4 1-248); conditions: protein: recombinant; tags: N-terminal GST; dsDNA, one strand shown
# T8 sequence: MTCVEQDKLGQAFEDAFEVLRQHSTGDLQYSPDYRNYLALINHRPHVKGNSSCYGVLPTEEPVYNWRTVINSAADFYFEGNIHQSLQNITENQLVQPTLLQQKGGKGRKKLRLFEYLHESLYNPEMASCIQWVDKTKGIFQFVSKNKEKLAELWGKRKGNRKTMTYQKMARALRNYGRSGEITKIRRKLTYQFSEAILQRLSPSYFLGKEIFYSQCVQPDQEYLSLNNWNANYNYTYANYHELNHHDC
# In short: as §1
# [14] = biological target: ELF4 (Homo sapiens, UniProt Q99607 1-663); conditions: protein: recombinant; tags: N-terminal GST; dsDNA, one strand shown
# ELF4, sequence (Q99607 whole entry): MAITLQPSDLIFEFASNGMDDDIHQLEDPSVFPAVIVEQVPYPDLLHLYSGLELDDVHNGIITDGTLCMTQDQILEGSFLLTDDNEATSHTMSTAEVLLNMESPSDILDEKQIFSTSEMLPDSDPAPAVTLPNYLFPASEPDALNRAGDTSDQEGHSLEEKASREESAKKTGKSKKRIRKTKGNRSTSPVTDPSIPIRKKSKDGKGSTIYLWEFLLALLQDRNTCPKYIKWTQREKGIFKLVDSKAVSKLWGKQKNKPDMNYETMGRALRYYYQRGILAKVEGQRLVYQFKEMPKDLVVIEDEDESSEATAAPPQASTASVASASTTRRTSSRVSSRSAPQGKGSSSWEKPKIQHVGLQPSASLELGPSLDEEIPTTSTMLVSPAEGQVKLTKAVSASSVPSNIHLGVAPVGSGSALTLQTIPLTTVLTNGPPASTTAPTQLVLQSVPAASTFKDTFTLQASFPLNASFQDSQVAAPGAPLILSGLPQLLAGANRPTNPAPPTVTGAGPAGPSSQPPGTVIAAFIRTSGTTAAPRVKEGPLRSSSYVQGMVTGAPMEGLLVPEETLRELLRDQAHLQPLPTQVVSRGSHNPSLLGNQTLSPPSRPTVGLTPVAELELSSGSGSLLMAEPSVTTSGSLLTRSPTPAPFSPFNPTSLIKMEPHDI
# In short: as §1
# [15] = biological target: T9, ELK4 (Homo sapiens, UniProt P28324-2 1-405); conditions: protein: recombinant; tags: N-terminal GST; dsDNA, one strand shown
# T9 sequence: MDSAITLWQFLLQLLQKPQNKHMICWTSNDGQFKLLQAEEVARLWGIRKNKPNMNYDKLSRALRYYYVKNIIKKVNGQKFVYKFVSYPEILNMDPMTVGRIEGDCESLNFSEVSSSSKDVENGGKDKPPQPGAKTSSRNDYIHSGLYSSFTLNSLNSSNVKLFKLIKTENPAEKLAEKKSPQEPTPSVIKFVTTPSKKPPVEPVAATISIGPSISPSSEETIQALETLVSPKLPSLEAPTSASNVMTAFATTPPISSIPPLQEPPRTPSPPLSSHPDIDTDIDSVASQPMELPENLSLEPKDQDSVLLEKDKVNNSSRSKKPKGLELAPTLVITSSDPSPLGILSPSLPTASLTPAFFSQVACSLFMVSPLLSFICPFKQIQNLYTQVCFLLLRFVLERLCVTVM
# In short: as §1
# [16] = biological target: T10, ETV2 (Homo sapiens, UniProt O00321 1-342); conditions: protein: recombinant; tags: N-terminal GST; dsDNA, one strand shown
# T10 sequence: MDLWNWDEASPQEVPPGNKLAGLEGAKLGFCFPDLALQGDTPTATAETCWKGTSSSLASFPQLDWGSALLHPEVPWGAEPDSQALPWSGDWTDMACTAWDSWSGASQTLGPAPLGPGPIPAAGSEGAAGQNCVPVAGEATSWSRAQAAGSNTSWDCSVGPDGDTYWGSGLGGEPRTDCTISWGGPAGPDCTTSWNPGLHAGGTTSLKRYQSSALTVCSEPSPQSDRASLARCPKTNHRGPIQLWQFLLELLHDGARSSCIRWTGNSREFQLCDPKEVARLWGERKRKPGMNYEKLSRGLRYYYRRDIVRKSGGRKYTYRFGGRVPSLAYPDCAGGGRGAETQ
# In short: as §1
# [17] = biological target: T11, ELF3 (Homo sapiens, UniProt P78545 1-371); conditions: protein: recombinant; tags: N-terminal GST; dsDNA, one strand shown
# T11 sequence: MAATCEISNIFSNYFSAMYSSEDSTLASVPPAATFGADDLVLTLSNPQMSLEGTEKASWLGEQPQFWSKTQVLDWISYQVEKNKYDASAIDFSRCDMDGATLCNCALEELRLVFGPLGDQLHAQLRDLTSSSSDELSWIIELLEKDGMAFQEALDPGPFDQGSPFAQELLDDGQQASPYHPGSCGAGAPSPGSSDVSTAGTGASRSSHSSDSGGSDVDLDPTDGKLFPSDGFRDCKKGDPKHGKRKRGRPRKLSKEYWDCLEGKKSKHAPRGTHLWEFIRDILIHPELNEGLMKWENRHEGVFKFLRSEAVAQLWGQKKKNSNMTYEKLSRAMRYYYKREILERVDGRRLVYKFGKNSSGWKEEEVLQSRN
# In short: as §1
# [18] = biological target: ETV1 (Homo sapiens, UniProt P50549 1-477); conditions: protein: recombinant; tags: N-terminal GST; dsDNA, one strand shown
# ETV1, sequence (P50549 whole entry): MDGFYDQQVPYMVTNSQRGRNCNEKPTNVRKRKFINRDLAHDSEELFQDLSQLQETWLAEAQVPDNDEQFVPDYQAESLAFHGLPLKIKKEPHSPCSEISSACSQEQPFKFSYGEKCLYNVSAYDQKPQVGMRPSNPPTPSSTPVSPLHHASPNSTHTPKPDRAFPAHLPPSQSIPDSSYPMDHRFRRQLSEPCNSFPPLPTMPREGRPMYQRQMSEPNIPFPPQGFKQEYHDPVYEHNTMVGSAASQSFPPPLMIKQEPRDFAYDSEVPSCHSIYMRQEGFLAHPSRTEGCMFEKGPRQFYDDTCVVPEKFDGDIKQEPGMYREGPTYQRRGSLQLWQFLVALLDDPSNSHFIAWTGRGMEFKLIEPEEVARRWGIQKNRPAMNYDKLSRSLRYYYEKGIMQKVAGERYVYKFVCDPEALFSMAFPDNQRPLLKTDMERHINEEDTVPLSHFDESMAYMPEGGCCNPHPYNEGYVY
# In short: as §1
sequence,measurement,setting,value
ACATAC,binding signal,[1],"1.18 fold enrichment (6-mer frequency, TF over GST control)"
same,binding signal,[2],"1.14 fold enrichment (6-mer frequency, TF over GST control)"
same,binding signal,[3],"1.19 fold enrichment (6-mer frequency, TF over GST control)"
same,binding signal,[4],"1.19 fold enrichment (6-mer frequency, TF over GST control)"
same,binding signal,[5],"1.17 fold enrichment (6-mer frequency, TF over GST control)"
same,binding signal,[6],"1.14 fold enrichment (6-mer frequency, TF over GST control)"
same,binding signal,[7],"1.16 fold enrichment (6-mer frequency, TF over GST control)"
same,binding signal,[8],"1.09 fold enrichment (6-mer frequency, TF over GST control)"
same,binding signal,[9],"1.17 fold enrichment (6-mer frequency, TF over GST control)"
same,binding signal,[10],"1.13 fold enrichment (6-mer frequency, TF over GST control)"
same,binding signal,[11],"1.17 fold enrichment (6-mer frequency, TF over GST control)"
same,binding signal,[12],"1.07 fold enrichment (6-mer frequency, TF over GST control)"
same,binding signal,[13],"1.11 fold enrichment (6-mer frequency, TF over GST control)"
same,binding signal,[14],"1.21 fold enrichment (6-mer frequency, TF over GST control)"
same,binding signal,[15],"1.01 fold enrichment (6-mer frequency, TF over GST control)"
same,binding signal,[16],"1.32 fold enrichment (6-mer frequency, TF over GST control)"
same,binding signal,[17],"1.25 fold enrichment (6-mer frequency, TF over GST control)"
same,binding signal,[18],"1.15 fold enrichment (6-mer frequency, TF over GST control)"
